# Where “and” joins values, the source holds several entries; their conditions need not be identical. Equal entries are not always repeated. Results filed as inconclusive are left out. The source holds several records for some structures; these can differ, active in one and inactive in another. Calls of active or inactive are those of the source. Rule for the calls: active = hit-call score of the fitted dose curve at least 0.9, where 1 is the maximum; inconclusive = response in the unintended direction; inactive = score below 0.9.
# Target: Cellular tumor antigen p53 (Homo sapiens) (UniProt P04637)
# Sequence (P04637 whole entry, looked up): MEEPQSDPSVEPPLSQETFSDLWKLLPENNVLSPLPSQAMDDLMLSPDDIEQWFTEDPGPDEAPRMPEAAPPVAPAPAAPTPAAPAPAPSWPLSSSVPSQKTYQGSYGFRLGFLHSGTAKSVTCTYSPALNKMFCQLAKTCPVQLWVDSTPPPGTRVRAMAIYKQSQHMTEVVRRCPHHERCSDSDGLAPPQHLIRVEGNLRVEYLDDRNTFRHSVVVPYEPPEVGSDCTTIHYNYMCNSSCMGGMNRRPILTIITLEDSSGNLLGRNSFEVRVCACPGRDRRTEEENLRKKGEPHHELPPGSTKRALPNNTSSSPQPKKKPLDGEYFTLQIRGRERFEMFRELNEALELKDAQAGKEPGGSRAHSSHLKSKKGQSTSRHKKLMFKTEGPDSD
# Assay: TOX21_p53_BLA_p2_ratio: Tox21 HCT-116 p53 Agonism Beta-lactamase Assay, Ratio, Phase 2 (AID 2283592)
# Excerpt: TOX21_p53_BLA_p2 is a cell-based, single-readout assay that uses HCT116, a human intestinal cell line, […] in a 1536-well plate.TOX21_p53_BLA_p2_ratio is an assay readout measuring reporter gene via receptor activity and designed using inducible reporter (beta lactamase induction) detected with GAL4 b-lactamase reporter gene. The signal is derived from the ratio of cleaved (ch2) to uncleaved (ch1) reporter gene substrate used as the measure of target activity.Data from the assay component TOX21_p53_BLA_p2_ratio was analyzed into 1 assay endpoint. This assay endpoint, TOX21_p53_BLA_p2_ratio, was analyzed in the positive analysis fitting direction relative to DMSO as the negative control and baseline of activity. Using a type of inducible reporter, gain-of-signal activity can be used to understand changes in the reporter gene as they relate to the gene TP53. Furthermore, this assay endpoint can be referred to as a primary readout, because this assay has produced multiple assay endpoints and this ratio serves a reporter gene function to understand target activity. To generalize the intended target to other relatable targets, this assay endpoint is annotated to the DNA binding intended target family, where the subfamily is tumor suppressor.
# Thawing Method: Place 14 mL of pre-warmed thaw medium into a 15 mL of conical tub. Remove the vial of cells to be thawed from liquid nitrogen and thaw rapidly by placing at 37C in a water bath with gentle agitation for 1-2 minutes. Decontaminate the vial by wiping with 70% ethanol before opening in a biological safety cabinet. Transfer the vial contents drop-wise into 14 mL of thaw medium in a sterile 15-mL conical tub. Centrifuge cells at 900 rpm for 4 minutes and resuspend in thaw medium. Transfer contents to the T75 tissue culture flask containing Thaw Medium and place flask in a humidified 37C/5% CO2 incubator. Switch to growth medium at first passage.Propagation Method: Aspirate medium, rinse once in DPBS, add 0.25% Trypsin/EDTA and swirl to coat the cell evenly. Add an equal volume of Growth Medium to inactivate Trypsin after 2-3 minutes incubation at 37C. Centrifuge cells at 900 rpm for 4 minutes and resuspend in growth medium. Cell should be passage or fed at least twice a week.Assay Protocol: Harvest cells from culture in growth medium and resuspend in assay medium. 2.2 Dispense 4000 cells/5 uL/well into 1536-well black/clear bottom plates using a Multidrop dispenser. After the cells were incubated at 37C for 5 hours, 23 nL of compounds dissolved in DMSO were transferred to the assay plate by a PinTool resulting in a 217-fold dilution. Incubate the plates for 16 hours at 37C, 5% CO2. Add 1 uL of 6X LiveBLAzer FRET B/G (CCF4-AM) Substrate Mixture to each well using a BioRAPTR dispenser and incubate the plates at room temperature for 2 hours. Measure fluorescence intensity at 460 and 530 nm emission and 405 nm excitation by an Envision detector. Data is expressed as the ratio of 460nm/530nm emissions. Add 4 uL of Cell-titer Glo to each well using BioRAPTR and incubate the plates at room temperature for 2 hours. Measure fluorescence intensity by a VewLux plate reader.
SMILES,outcome,AC50
CCCCN(CCCC)CCCC,inactive,
Cc1cccc(Nc2cc(Cl)nc(SCC(=O)O)n2)c1C,inactive,
COc1cccc2c1C(=O)c1c(O)c3c(c(O)c1C2=O)C[C@@](O)(C(=O)CO)C[C@@H]3O[C@H]1C[C@H](N)[C@H](O)[C@H](C)O1,,98.2 nM (active) and 390 nM (active)
CCCCC(CC)COC(=O)CC(C(=O)OCC(CC)CCCC)S(=O)(=O)O (stereo not given),inactive,77.1 µM (active) and 82.5 µM (active)
FC(F)(F)C(F)(F)C(F)(F)C(F)(F)C(F)(F)C(F)(F)CCI,inactive,
CC(C)(C)c1cc(O)c(C(C)(C)C)cc1O,,80.1 µM (active)
Cc1ccc(C)c(C)c1,inactive,
c1cc(-c2ccncc2)ccn1,inactive,
NCC1(Cc2noc(=O)[nH]2)CCCCC1,inactive,
Oc1ccc2c(c1)OC[C@@H](N1CCC(O)(c3ccc(F)cc3)CC1)[C@H]2O,inactive,
CN[C@H]1CC[C@@H](c2ccc(Cl)c(Cl)c2)c2ccc(S(N)(=O)=O)cc21,,87 µM (active)
COc1cc(/C=C/C(=O)CC(=O)/C=C/c2ccc(O)c(OC)c2)ccc1O,,2.06 µM (active) and 36 µM (active) and 6.79 µM (active)
O=c1[nH]cc(F)c(=O)[nH]1,,2.4 µM (active) and 1.97 µM (active) and 4.59 µM (active)
COc1ccc(S(=O)(=O)N2C(=O)[C@@](c3ccccc3OC)(N3C[C@H](O)C[C@H]3C(=O)N(C)C)c3cc(Cl)ccc32)c(OC)c1,,74.9 µM (active)
Cc1c(C(=O)O)c(O)cc2c1C(=O)c1c(O)c([C@@H]3O[C@H](CO)[C@@H](O)[C@H](O)[C@H]3O)c(O)c(O)c1C2=O,inactive,
Cc1ccc(Cl)cc1,inactive,
O=C(O)Cc1ccccc1Nc1c(Cl)cccc1Cl,inactive,68.9 µM (active)
C=CCc1ccc(O)c(OC)c1,inactive,
OC[C@@H](O)[C@@H](O)[C@H](O)[C@H](O)CO,inactive,

SMILES,outcome,AC50
CCCCCCCCCCCC(=O)OC,inactive,
CCc1c(C(=O)NN2CCCCC2)nn(-c2ccc(Cl)cc2Cl)c1-c1ccc(Br)cc1,inactive,
Cc1cc(=O)[nH]c(=S)[nH]1,inactive,
CCCCCCC(=O)OCC,inactive,
CN1CCN(Cc2cc(-c3ccc4[nH]c(=O)oc4c3)co2)[C@@H](c2ccc(F)cc2)C1,inactive,
COc1ccc(C)cc1N,inactive,
C=CCOC(=O)c1ccccc1C(=O)OCC=C,inactive,
C[C@]12C=CC(=O)C=C1CC[C@@H]1[C@@H]2C(=O)C[C@@]2(C)[C@H]1CC[C@]2(O)C(=O)CO,inactive,
COc1ccc2c(c1)c(CC(=O)O)c(C)n2C(=O)c1ccc(Cl)cc1,inactive,
NS(=O)(=O)c1cc2c(cc1Cl)NCNS2(=O)=O,inactive,
CC(=O)Oc1ccccc1C(=O)O,inactive,
CCCCCCOCCO,inactive,
Cc1ccccc1Cl,inactive,
COC(=O)c1ccc(O)cc1,inactive,
COCCOC[C@H](CC1(C(=O)NC2CCC(C(=O)O)CC2)CCCC1)C(=O)Oc1ccc2c(c1)CCC2 (stereo not given in full),inactive,
Cc1cc(NC(=O)C(=O)O)cc(C)c1Oc1ccc(O)c2c1CCC2,inactive,
O=[N+]([O-])C(CO)(CO)CO,inactive,
CC1(C)NC(=O)NC1=O,inactive,
Cc1oc(-c2ccccc2)nc1CCOc1cccc2c1ccn2CCC(=O)O,,68.6 µM (active)
